Assay outcomes as filed in PubChem.
RXFP1 agonist: RXFP1 (human) receptor agonism | Q9HBX9 | HEK293T-RXFP1 cAMP TR-FRET, 30 min; response scale: percent of porcine relaxin response, buffer zero | Potency, µM (series often up to 57.5 µM), without a hit: top-dose activation, actives largely listed as activators | actives 0.3% (n = 370,000) | AID 2676; further: potency means the concentration at half of the fitted maximal effect; on the % scale 0 is the no-effect control and ±100 the full control effect; nearly all actives have a fitted effect of over 60% in size
Target sequence (Q9HBX9 whole entry, looked up): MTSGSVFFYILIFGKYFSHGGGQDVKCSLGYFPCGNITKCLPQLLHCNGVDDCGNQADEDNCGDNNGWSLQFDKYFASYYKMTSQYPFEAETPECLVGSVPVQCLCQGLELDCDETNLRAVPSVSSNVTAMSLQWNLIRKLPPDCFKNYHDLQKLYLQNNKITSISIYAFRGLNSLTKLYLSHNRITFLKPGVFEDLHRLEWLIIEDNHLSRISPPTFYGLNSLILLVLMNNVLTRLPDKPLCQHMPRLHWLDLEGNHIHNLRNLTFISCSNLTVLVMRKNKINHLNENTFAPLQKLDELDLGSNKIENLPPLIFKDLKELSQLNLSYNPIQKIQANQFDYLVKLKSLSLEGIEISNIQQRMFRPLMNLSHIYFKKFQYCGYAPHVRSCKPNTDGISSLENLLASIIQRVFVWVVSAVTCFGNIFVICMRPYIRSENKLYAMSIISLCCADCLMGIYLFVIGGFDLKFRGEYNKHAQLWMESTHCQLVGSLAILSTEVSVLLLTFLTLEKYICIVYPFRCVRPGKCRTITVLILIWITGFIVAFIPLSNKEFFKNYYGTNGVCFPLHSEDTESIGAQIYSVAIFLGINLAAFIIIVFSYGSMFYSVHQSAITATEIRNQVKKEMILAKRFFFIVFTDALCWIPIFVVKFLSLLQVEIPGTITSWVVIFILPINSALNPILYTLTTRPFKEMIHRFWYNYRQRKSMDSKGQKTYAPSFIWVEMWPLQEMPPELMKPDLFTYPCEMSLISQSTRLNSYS
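HEK293 cells stably expressing RXFP1, treated 30 min at 37C with compounds plus PDE4 inhibitor Ro 20174; cAMP measured by HTRF TR-FRET. Normalized to buffer and 29 nM porcine relaxin; EC50 by Hill fit.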
PTHR1 agonist: agonists of human PTHR1 parathyroid hormone receptor | Q03431 | HEK293 GP2 PTHR1 cells, GloSensor cAMP luminescence, 1 h | Potency, µM (titrated, usually from 115 µM), without a hit: top-dose activation, actives largely listed as activators | actives 0.075% (n = 410,000) | AID 743266; further: potency means the concentration at half of the fitted maximal effect; nearly all actives have a fitted effect of over 55% in size
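HEK-293-derived GP2 cells expressing PTHR1 and a GloSensor cAMP reporter, 3,000/well, plated overnight, given luciferin plus IBMX (each 0.5 mM as added) for 1 h at 37 °C, then compound for 1 h at 37 °C. Luminescence was read after 15 min at room temperature.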
RXFP1 antagonist: RXFP1 (human) relaxin receptor antagonism; actives 0.59% (n = 350,000); activity change, negative = inhibition, % at 57.5 µM; HEK293-RXFP1, relaxin-stimulated cAMP HTRF, 30 min; hits give low values; AID 1259400;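 active means activity change of -60% or lower, but not beyond a set lower limit; inconclusive means change between -60% and -40%, or beyond the set limit; inactive means change above -40%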; further: on the % scale 0 is the no-effect control and ±100 the full control effect
gsp agonist: agonists of gsp mutant (McCune-Albright syndrome); gsp mutant cells, cAMP HTRF, 30 min; Potency, µM (doses to about 76.9 µM), without a hit: top-dose activation (cAMP increase), usual class: activators; actives 0.13% (n = 340,000); AID 624287; active means well fitted activation curve with a large enough effect; inconclusive means small, poorly fitted or top-dose-only effect, or another doubt; inactive means no such curve, though single readings can be large or run the other way; cell line not stated here;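 further: phosphodiesterase inhibitor Ro 20-1724 added with compounds to block cAMP breakdown; potency means the concentration at half of the fitted maximal effect; nearly all actives have a fitted effect of over 60% in size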
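Cells stably selected in G418 were plated at 2000/well, grown 16-24 hr, then given compounds in DMSO with the PDE inhibitor […] (300 uM solution added) for 30 min at 37C; cAMP was read by HTRF.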
gsp antag: antagonists of gsp mutant (McCune-Albright syndrome) | gsp-mutant cells, cAMP HTRF, 30 min | Potency, µM (titrated, usually from 76.9 µM), for inactives: at the top dose activity change, negative = inhibition, usual class: inhibitors | actives 0.4% (n = 340,000); calls by dose curve; cell line not stated here;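 further: intracellular cAMP measured with PDE inhibitor Ro 20-1724 present during compound exposure; potency means the concentration at half of the fitted maximal effect; on the % scale 0 is the no-effect control and ±100 the full control effect; nearly all actives have a fitted effect of over 65% in size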
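HTRF cAMP measurement after 30 min RT detection following 30 min, 37C compound treatment alongside […] (added as 300 uM solution) in G418-selected cells seeded at 2000/well and grown 16–24 h.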
* = called active by the depositor; i = inactive; ? = inconclusive; / = no result shown; [ ] = dose if it differs, or a comment. An excerpt weighted towards active compounds, which were near 1% of everything screened. Unless noted, the call rests on the fitted dose curve; in most records, active means well fitted curve in the direction sought with a large enough effect; inconclusive means small, poorly fitted or top-dose-only effect, or another doubt; inactive means no such curve, though single readings can be large; an effect the other way counts as inactive or inconclusive.

SMILES	RXFP1 agonist	PTHR1 agonist	RXFP1 antagonist	gsp agonist	gsp antag
CCCCC1=CC2=C(c3ccco3)C(=O)C(C)(OC(=O)c3ccc(OC)cc3)C(=O)C2=CN1CC(C)C (centres undefined)	16µM*	-4%	/	?	30%
COc1ccc(C)cc1NC(=O)c1cccc(-c2ccc(OC(C)=O)cc2)c1	5%	i	-4	6%[15.4 µM]	25µM*
O=C(Nc1ccc(S(=O)(=O)N(Cc2ccccc2)c2ccccc2)cc1)c1ccc([N+](=O)[O-])cc1	0%	-28%	-6	/	/
COC(=O)c1sc(NC(=S)NC(=O)c2ccccc2F)nc1C	35µM*	-12%	-4	?	-6%
CN1CCN(C(=O)Cn2c(-c3cccs3)cc3cc(Cl)ccc32)CC1	-1%	i	-6	/	/
Cc1sc2ncnc(N3CCC(C(=O)NNC(=O)COc4ccc(Br)cc4)CC3)c2c1C	1%	-23%	-19	-17%[15.4 µM]	32µM*
O=C(c1nc(-c2ccc(Cl)cc2)n2c1CCCCC2)N1CCN(c2ccccc2)CC1	4%	-9%	-4	/	/
O=C(CN1C(=O)C2CC=CCC2C1=O)Nc1nc(-c2ccc(F)cc2)cs1 (centres undefined)	1%	-25%	-84*	20%	-28%
Cc1nonc1NC(=O)CSc1nc(CCC2CCCC2)nc2ccccc12	?	-69%	-11	20µM*	-11%
NC(=O)COCCN1CCN(C(c2ccccc2)c2ccc(Cl)cc2)CC1 (centres undefined)	/	/	-4	/	/
CC(C)OC(=O)c1cc(C(=O)OC(C)C)cc([N+](=O)[O-])c1	/	/	-71*	/	/
O=C(C1CCN(S(=O)(=O)c2cccc3nsnc23)CC1)N1CCCCC1	0%	i	-7	11%	14%
COC(=O)c1ccc(CC(=O)c2ccc(O)cc2O)o1	4%	-24%[57.5 µM]	-14	4%	?
O=C(Nc1ccccc1F)c1nc(S(=O)(=O)Cc2ccccc2F)ncc1Cl	2%	-49%	?	/	/
COc1ccc(CNCCC(c2ccc3c(c2)OCO3)c2ccccc2OC)cc1 (centres undefined)	0%	-43%	-72*	/	/
O=C(C1CCC(CNS(=O)(=O)c2cccc3nsnc23)CC1)N1CC=C(c2ccccc2)CC1 (centres undefined)	0%	-46%	/	-14%	35µM*
CC(=O)Nc1ccccc1-c1nc2ccccc2n(C(C)C(=O)c2ccc(C)c(C)c2)c1=O (centres undefined)	-6%	-94%	6	/	/
CN(Cc1ccccc1)S(=O)(=O)c1ccc(-c2cnc(C3CC3)o2)cc1	2%	-17%	/	/	/
Cc1nc(SCC(=O)Nc2cccc(S(=O)(=O)N3CCOCC3)c2)nc(C)c1C	/	-6%	25	?	20%
COc1cc(/C=N/NC(=O)c2ccccc2O)ccc1OCC(=O)Nc1ccccc1	3%	i	/	6%	-6%
O=C(c1ccco1)N1CCN(Cc2cc(=O)c(OCc3ccccc3)co2)CC1	-2%	-2%	-13	20µM*	8%
O=C(CN1CCOCC1)NNc1c2ccccc2nc2ccccc12	-5%	-12%	-62*	10%	?
O=C(Nc1ccccc1C(=O)Nc1nnc(C(F)(F)F)s1)c1ccccc1Cl	2%	-30%	-27	-11%[15.4 µM]	32µM*
O=C(CN1C(=O)C2CCCCC2C1=O)Nc1nc(-c2ccc(F)cc2)cs1 (centres undefined)	2%	-19%	?	?	-31%
Cc1ccc(C)c(C(=O)OCC(=O)Nc2cccc(S(=O)(=O)N3CCCCC3)c2)c1	-1%	-86%	-2	5%	25µM*
SMILES	RXFP1 agonist	PTHR1 agonist	RXFP1 antagonist	gsp agonist	gsp antag
Cc1sc2ncnc(N3CCC(C(=O)NNC(=O)COc4ccccc4Cl)CC3)c2c1C	0%	-37%	?	-4%	?
N[C@H]1CN(c2c(F)cc3c(=O)c(C(=O)O)cn(C4C[C@@H]4F)c3c2Cl)CC12CC2 (some centres undefined)	/	/	-17	/	/
Cc1cc(C)n(C(=O)CNC(=O)Cc2ccccc2)n1	1%	-7%[57.5 µM]	-19	-13%	5%
Cc1csc(=O)n1CCC(=O)OCC(=O)c1c(N)n(CC(C)C)c(=O)n(C)c1=O	3%	-36%	-10	16%	-12%
CC1CN(c2ccc([N+](=O)[O-])c(NCCOc3ccccc3)c2)CC(C)N1 (centres undefined)	3%	i	-2	-14%	3%
Cc1ccccc1Nc1c(-c2c[nH]c3ccccc23)nc2cccc(C)n12	13%	-14%	-32	/	/
CC(NC(=O)c1cccc(S(=O)(=O)N2CCN(Cc3ccccc3)CC2)c1)c1ccc(Br)cc1 (centres undefined)	0%	-13%	-5	-10%	1%
COc1ccc(C(C)=O)cc1Cn1cnc2c(cnn2C)c1=O	13µM*	-6%	39	?	13%
O=S(=O)(/C(=C\c1ccc(C(F)(F)F)cc1)c1nc2ccccc2[nH]1)c1ccccc1	/	-27%	-77*	27%	17%
O=C(COC(=O)C1CCN(S(=O)(=O)c2ccc(Cl)c(C(F)(F)F)c2)CC1)NCc1ccco1	0%	i	-16	6%	9%
CC(=O)N1c2ccc(S(=O)(=O)N3CCC(C(=O)NCc4ccc(Cl)cc4)CC3)cc2CC1C (centres undefined)	0%	-41%	15	1%	?
Cc1cnc(NS(=O)(=O)c2ccc(N)cc2)nc1	/	/	15	/	/
CSc1ccc(CN2CCC(CO)(Cc3ccc(Cl)cc3)CC2)cc1	-1%	-15%	-81*	-3%	19%
O=C(C1CCCCC1)N1CC(=O)N2CCCc3ccccc3C2C1 (centres undefined)	/	/	-18	/	/
CCc1nc(N)nc(N)c1-c1ccc(N(C)Cc2ccccc2)c([N+](=O)[O-])c1	/	-18%	-103*	23%	-10%
Cc1ccc2c(C)ccc(O)c2n1	0%	i	-70*	-27%	10%
Cc1ccc(C(C(=O)NCC2CCCO2)N(C(=O)c2snc(C(N)=O)c2N)c2ccc(C)c(C)c2)o1 (centres undefined)	2%	-8%	-76*	-3%[15.4 µM]	-25%
CCN(CC)c1ncnc2ccc(Br)cc12	11%	i	11	18µM*	1%
O=C(C(=Cc1ccccc1)CN1CCCCC1)c1ccccc1	/	-48%	-72*	30%	-8%
N=c1c(C(=O)NCc2ccc3c(c2)OCO3)cc2c(=O)n3ccccc3nc2n1CC1CCCO1 (centres undefined)	19%	-4%	-18	28µM*	-2%
CCc1ccc(CN(Cc2ccco2)C(=O)COc2ccc(Cl)cc2C)cc1	0%	i	-69*	/	/
CC(=O)c1cccc(Nc2cc(C)nc3nc(-c4ccccc4C)nn23)c1	0%	-64%	/	/	/
Cc1nc2cc(NC(=O)c3ccc(S(=O)(=O)N(C)c4ccccc4)cc3)ccc2o1	-1%	-32%	-29	2%[15.4 µM]	32µM*
CCCCCCCCCCCCCCC(O)C[N+](C)(CCO)CCO (centres undefined)	/	i	-61*	4%	4%
